We go through 13 molecules from PubChem BioAssay AID743147 (Broad Institute, 2013).

Unmarked numbers belong to inactive results.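 Rule for the calls: active = ATP luminescence loss from cell killing, with fitted half-maximal dose at or below the top valid tested dose; inconclusive = flat curve with partial loss of 30 to 70%, or poor fit; inactive = the rest.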

A short description of the assay: viability loss in HEK293T cells – cell-based, CellTiter-Glo luminescence, dry powder, set 5, cytotoxicity control, dose response (AID 743147). To be noted: CellTiter-Glo ATP luminescence, 72 h; series mostly up to 26 µM; activity change, negative = cytotoxicity: at the top concentration. (In general: ATP-based viability assays read luminescence as a measure of living cells.)
For `O=C1CN2Cc3c(ccc(Cl)c3Cl)N=C2N1`, the “activity change, negative = cytotoxicity” value was -0.788%.

As to `C[C@@H]1CC(=O)NN=C1c1ccc(-c2cncnc2)cc1`, the “activity change, negative = cytotoxicity” value is 20.9%.

As for `C[C@H]1CC(=O)NN=C1c1ccc(N2CCOCC2)c(F)c1`, the “activity change, negative = cytotoxicity” value was 0.453%.

`C[C@@H]1CC(=O)NN=C1c1ccc(N2CCOCC2)cc1`: the “activity change, negative = cytotoxicity” value was -11.2%.

Regarding `CCN1N=C(c2ccc(N(CC)CC)cc2)[C@H](C)CC1=O`, the “activity change, negative = cytotoxicity” value was -13.9%.

`C[C@@H]1CC(=O)NN=C1c1ccc(C2CCCCC2)cc1`: the “activity change, negative = cytotoxicity” value is -17.5%.

Take `Cn1c(NC(=O)c2ccccc2)nc2ccccc21`: the “activity change, negative = cytotoxicity” value is -26.1%.

As for `CCN(CC)c1ccc(C2=NNC(=O)CC2C)cc1[N+](=O)[O-]` (stereo not drawn), the “activity change, negative = cytotoxicity” value is -11.4% [at 12 µM].

Turning to `C[C@@H]1CC(=O)NN=C1c1ccc(Cl)cc1`, the “activity change, negative = cytotoxicity” value is -16.6%.

On to `C[C@@H]1CC(=O)NN=C1c1ccc(N2CCOCC2)c(F)c1`, for which the “activity change, negative = cytotoxicity” value was 36.7%.

On to `C[C@@H]1CC(=O)NN=C1c1ccc(F)c(F)c1`, for which the “activity change, negative = cytotoxicity” value is 22.2%.

Take `COc1cc2c(cc1OC)-c1cc(=Nc3c(C)cc(C)cc3C)n(C)c(=O)n1CC2`: the “activity change, negative = cytotoxicity” value was -10.5%.

As for `CC(=O)Nc1ccc(C2=NNC(=O)C[C@H]2C)cc1[N+](=O)[O-]`, the “activity change, negative = cytotoxicity” value is 29.3%.
